Hits are enriched below; roughly 0.74% of the tested compounds scored in any of these assays.
eLon inh: inhibits E. coli Lon protease; P0A9M0; purified E. coli Lon protease, fluorescence polarization; inhibition, % at 7.94 µM; hit rate 0.42% among 360,000; in the data active = inhibition above about 13%, passing the limit was not always enough;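 note: 0% = enzyme with probe and DMSO and 100% = no enzyme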
Target sequence (P0A9M0 whole entry, looked up): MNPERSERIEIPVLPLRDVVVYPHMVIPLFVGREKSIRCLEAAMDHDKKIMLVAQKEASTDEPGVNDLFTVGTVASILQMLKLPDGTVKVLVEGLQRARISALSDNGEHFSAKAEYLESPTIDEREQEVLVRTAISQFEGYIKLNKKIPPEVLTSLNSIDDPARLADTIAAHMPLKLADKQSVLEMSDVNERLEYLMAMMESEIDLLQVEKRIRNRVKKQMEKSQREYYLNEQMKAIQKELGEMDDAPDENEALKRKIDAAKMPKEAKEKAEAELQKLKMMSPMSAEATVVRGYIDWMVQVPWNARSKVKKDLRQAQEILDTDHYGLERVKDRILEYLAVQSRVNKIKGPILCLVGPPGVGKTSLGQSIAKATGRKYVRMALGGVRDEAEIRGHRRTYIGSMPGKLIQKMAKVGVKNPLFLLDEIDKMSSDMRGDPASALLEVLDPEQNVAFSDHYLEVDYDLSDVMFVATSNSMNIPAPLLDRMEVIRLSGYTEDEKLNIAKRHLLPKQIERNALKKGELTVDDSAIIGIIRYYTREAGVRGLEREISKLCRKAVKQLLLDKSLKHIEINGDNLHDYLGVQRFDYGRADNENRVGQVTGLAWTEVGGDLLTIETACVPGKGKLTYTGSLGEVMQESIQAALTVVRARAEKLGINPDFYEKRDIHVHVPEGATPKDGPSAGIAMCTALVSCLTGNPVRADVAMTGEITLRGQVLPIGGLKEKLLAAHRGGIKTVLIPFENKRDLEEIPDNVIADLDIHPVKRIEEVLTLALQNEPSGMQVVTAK
Keap1-Nrf2 PPI: Keap1-Nrf2 (human) interaction inhibition | Keap1 Kelch-Nrf2 peptide fluorescence polarization, 1536-well | inhibition, % at 9.4 µM | hit rate 0.15% among 340,000 | Q14145; in the data active = inhibition above about 12%;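 note: human Keap1 Kelch domain with fluorescein labeled Nrf2 9mer peptide probe; 0% = neutral control wells and 100% = peptide positive control; higher means more block of Keap1 binding to Nrf2 peptide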
RTF Ca sens act: increases calcium sensitivity of human cardiac regulated thin filaments. P19429+P45379. activation, % at 7.2 µM. AID 493008. IANBD-labeled TnC RTF fluorescence at EC20 calcium; 0% EC20 calcium, 100% full calcium. hit rate 0.24% among 340,000;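 active = activation above the mean over all tested compounds plus 3 SD, cut at about 30% in these data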;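 note: rise in fluorescence read as greater calcium sensitivity of cardiac thin filaments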
LANA DNA inh: KSHV C-LANA DNA binding inhibition; MBP-C-LANA/FAM-LBS DNA binding, fluorescence polarization; hit rate 0.078% among 340,000; inhibition, % at 9 µM;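 active = highest replicate inhibition at or above 60% at 9 µM, even if other replicates fall short; inactive = all replicates below 60% inhibition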;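 note: 0% = neutral control wells and 100% = 4 µM acridine orange control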
Cardiac RTF inh: cardiac RTF calcium desensitization | inhibition, % at 7.15 µM | P19429+P45379 | hit rate 0.12% among 340,000 | IANBD-labeled cardiac RTF, Ca2+ fluorescence;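 active = inhibition above the mean inhibition of all tested compounds plus 3 SD, cut at about 17% in these data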;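 note: assay run at fixed EC70 calcium of 1.6 mM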
RTF inh confirm: cardiac RTF calcium sensitivity inhibition, confirmation; shares compounds with Cardiac RTF inh; reconstituted cardiac thin filaments, calcium sensitivity fluorescence; inhibition, % at 7.15 µM; hit rate 8% among 360; AID 504635; in the data active = inhibition above about 18%
DNA intercal 2: intercalates DNA, flagged as C-LANA false positive; AC50, µM (doses to about 35 µM), for inactives: at the highest dose activity change, negative = inhibition; 20 tested, under 10 active; shares compounds with LANA DNA inh; Acridine orange-DNA displacement, fluorescence polarization;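 active = signal drop with an AC50 no more than ten times the top valid dose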
Keap1 Kelch bind: Keap1 (human) Kelch domain binding; shares compounds with Keap1-Nrf2 PPI; Keap1 Kelch thermal shift, delta Tm; hits give high values; max delta Tm, degrees C; hit rate 8% among 400; AID 651823; in the data active = max delta Tm above about 0.48 degrees C
Dye-only ctr: dye artifact in Keap1 thermal shift counter-screen; shares compounds with Keap1-Nrf2 PPI; Sypro Orange dye-only thermal melt, no protein, delta Tm; top dose 26 µM; delta Tm, degrees C (concentration not given with the values); 140 tested, under 10 active; AID 651858;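 active = at highest dose tested, delta Tm positive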
E coli Lon conf: E. coli Lon inhibition confirmation. shares compounds with eLon inh. purified E. coli Lon, fluorescence polarization. inhibition, % at 7.94 µM. hit rate 31% among 1,400; in the data active = inhibition above about 16%;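 note: 0% = enzyme with probe and DMSO and 100% = no enzyme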
The depositor's hits bear a star; / = not tested or not shown.

SMILES	eLon inh	Keap1-Nrf2 PPI	RTF Ca sens act	LANA DNA inh	Cardiac RTF inh	Keap1 Kelch bind	others
Nc1c(/C=C2\C=CC(=O)C(O)=C2)c(=O)nc2sc(CC(=O)N3CCCCC3)nn12	/	/	/	/	/	/	DNA intercal 2=8%
CN(C)S(=O)(=O)c1cc(C(=O)NC2CCSc3ccccc32)ccc1Cl (configuration not stated)	/	/	/	/	/	/	DNA intercal 2=-1%
O=C(O)c1cc(N2N=C(C(F)(F)F)/C(=C/C=C/c3ccco3)C2=O)ccc1Cl	28*	21*	-62	113*	111*	0.68*	RTF inh confirm=57*;DNA intercal 2=20%;E coli Lon conf=-12
COc1ccc(-c2cc(C(F)(F)F)c3c(N)c(C(=O)NCCSC)sc3n2)cc1	-12	29*	63*	53	-77	-0.1	DNA intercal 2=-27%;Dye-only ctr=-27
CC1CCCCN1C(=O)Cn1cnc2cc([N+](=O)[O-])ccc2c1=O (configuration not stated)	10	6	-2	-1	18*	/	RTF inh confirm=-5
CCCCN1C(=O)/C(=C2/Sc3ccccc3N2C)S/C1=N\c1ncn[nH]1	-70	41*	6	21	-4	-0.07	Dye-only ctr=-28
CC1(C)OC2CC3C4CCC5=CC(=O)C=CC5(C)C4(F)C(O)CC3(C)C2(C(=O)CO)O1 (configuration not stated)	-8	/	/	/	/	/
COc1ccc(N(C)C(=O)c2cc3c(s2)-c2ccccc2OC3)c(OC)c1	8	-1	-2	-2	0	/
CCOC(=O)/C(C#N)=C/C=C1/C=CC=CN1C	-12	-3	2	-1	-4	/
N=c1c(C(=O)NC2CCCCC2)cc2c(=O)n3ccccc3nc2n1Cc1ccccc1	2	-9	0	5	-2	/
CC1CCC2(CC1)NC(=O)N(CC(=O)Nc1ccc(N3CCCCC3)cc1)C2=O (configuration not stated)	-3	/	/	/	/	/
Nc1cccc2cc(S(=O)(=O)O)ccc12	-8	15*	-11	73*	6	0.24
CC(=O)c1ccc2c(c1)C1C=CCC1C(C(=O)O)N2 (configuration not stated)	38*	21*	/	114*	/	2.1*	DNA intercal 2=2%;Dye-only ctr=-33;E coli Lon conf=22*
O=S(=O)(Nc1cccc(S(=O)(=O)N2CCCCCC2)c1)c1ccccc1	4	-4	5	1	6	/
CN1CCN(C2CN(Cc3cn(Cc4ccccc4)nn3)S(=O)(=O)C2)CC1 (configuration not stated)	-14	/	/	/	/	/
CC(C)c1ccc(NC(=O)Nc2nc(C(N)COCc3ccccc3)cs2)cc1 (configuration not stated)	4	/	/	/	/	/
CCN(CC)c1ccc(/C=N/NC(=O)c2cc(C)nc3ccccc23)cc1	12	-10	3	-2	0	/
NC(=O)CC(NC(=O)Cc1cccc2ccccc12)c1ccc(NCc2ccccc2)c([N+](=O)[O-])c1 (configuration not stated)	7	22*	-1	18	2	-0.11
COc1cc(NC(=O)C2(C)CCN2C(C)C)cc(OC)c1OC (configuration not stated)	-8	/	/	/	/	/
CCCCNC(=O)C1(C)CCCCN1C(=O)c1sccc1C (configuration not stated)	22*	/	/	/	/	/	E coli Lon conf=-1
O=C1C=CC(=O)c2c(O)c(N3CCN(CCO)CC3)c(Cl)c(O)c21	172*	39*	-6	4	1	-0.07	Dye-only ctr=-22;E coli Lon conf=96*
NS(=O)(=O)c1ccc(N/N=C/c2ccc(O)c(O)c2O)c([N+](=O)[O-])c1	21*	3	-7	1	12	/	E coli Lon conf=38*
CNC(=O)C1CC(=O)N(c2ccc(OCC(=O)Nc3ccc(F)cc3)cc2)C1 (configuration not stated)	-3	30*	5	15	-10	-0.09	Dye-only ctr=-26
CCCCCCCCCCC(C(=O)O)C1(C(=O)O)CCC(=O)O1 (configuration not stated)	-6	/	/	/	/	/
O=C1CCCC(O)=C1N=Nc1ccc(C(=O)O)cc1	-2	5	-14	71*	12	/	DNA intercal 2=4%
SMILES	eLon inh	Keap1-Nrf2 PPI	RTF Ca sens act	LANA DNA inh	Cardiac RTF inh	Keap1 Kelch bind	others
CC1(C)CC(=O)C(C=Nc2ccc(O)c(N=CC3=C(O)CC(C)(C)CC3=O)c2)=C(O)C1	-31	-2	6	-1	-13	/
COc1cccc(CNC[C@H]2O[C@@H](n3ccc(N)nc3=O)[C@H](O)[C@@H]2O)c1OCc1ccc(F)cc1Cl	-5	/	/	/	/	/
CC1(C(=O)NS(=O)(=O)c2ccccc2Cl)CCN1C(=O)CCC1CCCC1 (configuration not stated)	-7	/	/	/	/	/
NNc1nc2ccc(F)cc2s1	4	-2	-3	1	5	/
CCn1nnnc1SCC(=O)N(C)C1CCS(=O)(=O)C1 (configuration not stated)	8	37*	2	15	0	-0.13
O=C1N=c2ccc(Br)cc2=C1c1sc(=S)n(NS(=O)(=O)c2ccccc2)c1O	3	53*	1	0	7	2.7*	Dye-only ctr=-26
CC(C)=C[C@H]1C[C@H](C)[C@H]2CC[C@H](C)c3c(O[C@@H]4O[C@@H](C)[C@@H](O)[C@@H](O)[C@@H]4O)c(O)c(C)c1c32	5	/	/	/	/	/
Cc1ccc(C)c(C(O)c2ncc(-c3ccc(Cl)cc3)[nH]2)c1 (configuration not stated)	-14	/	/	/	/	/
CCOC(=O)C1=C(CSc2nc3c(cc2C#N)CN(C)CC3)OC(N)=C(C#N)C1c1ccncc1 (configuration not stated)	35*	17*	11	35	-38	0.08	E coli Lon conf=-23
CCn1nccc1NC(=O)c1csc([C@@H]2C[C@H](O)[C@@H](CO)O2)n1	6	/	/	/	/	/
CCN(CC)S(=O)(=O)c1ccc(C(=O)OCCN2C(=O)c3cccc4c(N5CCOCC5)ccc(c34)C2=O)cc1	2	27*	4	31	-4	0.07
Cc1c(-n2cc(C(=O)c3cc(F)ccc3O)cc(C#N)c2=O)c(=O)n(-c2ccccc2)n1C	-27	-5	1	1	-8	/
CCn1c(=N)n(CC(O)c2ccco2)c2ccccc21 (configuration not stated)	5	-3	4	2	3	/
Cc1ccc(C(=O)NNC(=O)c2n[nH]c(=O)c3ccccc23)cc1C	6	33*	10	15	-23	-0.04
COc1ccc(NC(=O)c2cccc(-c3ccc(O)cc3)c2)cn1	74*	13*	16	41	-36	0.15	E coli Lon conf=35*
CC1(C)CC(=O)C2=C(C1)OC(N)=C(C#N)[C@@H]2c1ccccc1[N+](=O)[O-]	53*	39*	41*	36	-53	-0.02	Dye-only ctr=-28;E coli Lon conf=5
COCOc1ccc(-c2ncc(OCCN3CCCC3=O)nc2NC(=O)c2cc3ccccc3s2)cc1	-5	/	/	/	/	/

Source: PubChem (several laboratories)
